Data on 39 compounds can be found in ChEMBL document CHEMBL3988442, “University of Dundee, Small-Polar-MMV Screening Library” (2021).

The target of this test is Chromo domain-containing protein 1 (Saccharomyces cerevisiae (strain ATCC 204508 / S288c) (Baker's yeast)) (UniProt P32657). Nature of the test: ScCHD-1 Enzyme Inhibition Assay. Details: scale not given: in the data most compounds retested in dose-response had high values. To be noted: 30 µM. It is filed as functional.
Sequence of Chromo domain-containing protein 1 (Saccharomyces cerevisiae (strain ATCC 204508 / S288c) (Baker's yeast)) (P32657 whole entry, the tested form may be a part): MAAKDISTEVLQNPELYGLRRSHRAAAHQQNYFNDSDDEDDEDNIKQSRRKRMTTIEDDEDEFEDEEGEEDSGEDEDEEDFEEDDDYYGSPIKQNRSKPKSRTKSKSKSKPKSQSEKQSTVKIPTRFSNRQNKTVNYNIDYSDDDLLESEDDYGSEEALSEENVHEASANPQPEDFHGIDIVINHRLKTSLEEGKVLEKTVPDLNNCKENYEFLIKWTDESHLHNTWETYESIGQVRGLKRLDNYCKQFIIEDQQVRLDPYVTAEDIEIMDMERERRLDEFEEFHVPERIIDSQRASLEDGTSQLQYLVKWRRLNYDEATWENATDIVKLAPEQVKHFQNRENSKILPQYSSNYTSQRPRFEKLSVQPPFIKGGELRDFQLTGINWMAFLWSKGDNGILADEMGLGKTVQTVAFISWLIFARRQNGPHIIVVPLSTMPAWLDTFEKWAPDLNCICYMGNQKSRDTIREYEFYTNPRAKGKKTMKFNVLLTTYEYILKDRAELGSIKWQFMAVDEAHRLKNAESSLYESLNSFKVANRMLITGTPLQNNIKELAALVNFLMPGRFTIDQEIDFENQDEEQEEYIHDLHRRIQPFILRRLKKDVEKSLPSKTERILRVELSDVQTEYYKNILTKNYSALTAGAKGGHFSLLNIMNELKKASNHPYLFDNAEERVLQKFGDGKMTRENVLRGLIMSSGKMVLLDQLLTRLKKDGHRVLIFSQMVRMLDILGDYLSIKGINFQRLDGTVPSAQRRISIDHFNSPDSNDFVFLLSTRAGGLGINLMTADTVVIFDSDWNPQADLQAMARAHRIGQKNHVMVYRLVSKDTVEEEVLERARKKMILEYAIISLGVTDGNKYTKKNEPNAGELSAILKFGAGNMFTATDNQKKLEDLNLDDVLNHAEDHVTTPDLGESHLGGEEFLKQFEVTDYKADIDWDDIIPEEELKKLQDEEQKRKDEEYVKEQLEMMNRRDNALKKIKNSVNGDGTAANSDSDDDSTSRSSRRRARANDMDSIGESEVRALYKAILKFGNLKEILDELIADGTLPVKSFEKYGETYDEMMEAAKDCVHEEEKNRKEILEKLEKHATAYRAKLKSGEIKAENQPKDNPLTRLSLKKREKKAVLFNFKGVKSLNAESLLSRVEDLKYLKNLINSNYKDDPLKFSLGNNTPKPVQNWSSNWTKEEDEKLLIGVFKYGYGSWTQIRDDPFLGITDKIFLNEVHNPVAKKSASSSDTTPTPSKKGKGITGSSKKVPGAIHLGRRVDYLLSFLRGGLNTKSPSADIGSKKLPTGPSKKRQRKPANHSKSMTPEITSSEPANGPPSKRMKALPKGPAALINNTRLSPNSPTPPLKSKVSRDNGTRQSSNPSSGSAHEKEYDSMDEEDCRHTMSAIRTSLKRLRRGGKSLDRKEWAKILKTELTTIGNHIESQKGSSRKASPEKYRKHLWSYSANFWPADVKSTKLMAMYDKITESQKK
Regarding `N#Cc1ccc(N2CCCN(C(=O)CC3CCCO3)CC2)cc1` (centres undefined), the Percent Effect was -12.8%.
For `O=c1ccc(-c2cccs2)nn1CN1CCN(Cc2ccccc2)CC1`, the Percent Effect is -12.8%.
As to `Cc1ccc(C(=O)NS(=O)(=O)c2cc(Cl)ccc2Cl)c(=O)[nH]1`, the Percent Effect was -3.61%.
Then `Cc1nccn1C1CCCN(C(=O)c2cc(O)nc3ccccc23)C1` (centres undefined), with -5.76%; and `CCCc1n[nH]c(C2CN(C(=O)c3cc(F)ccc3OC)CCO2)n1` (centres undefined), with -4.7%; and `Cc1cnn(CC2CCCN2CCCc2nc3ccccc3o2)c1` (centres undefined), with -7.36%.
Regarding `CC(=O)N1CC(Cc2nccc3ccn(C)c23)C1`, the Percent Effect was -6.59%.
Consider `CC(c1ccc(Cl)cc1)N1CCN(CCNS(C)(=O)=O)CC1` (centres undefined), for which the Percent Effect was -8.23%.
Then `CCn1ccnc1-c1nc2cc(S(=O)(=O)N3CCCC3)ccc2n1C`, with 100%; and `Cc1ccc(CNCc2ccc(-n3nc(C)cc3C)nc2)cc1`, with -9.49%.
For `CC(C)Oc1cccc(C(=O)C2CCCN(C(=O)c3ccccn3)C2)c1` (centres undefined), the Percent Effect is -1.58%.
With `CCCS(=O)(=O)N1CCOCC2(CCN(c3ccccn3)C2)C1` (centres undefined), the Percent Effect is -4.27%.
As for `CC(C)Oc1cccc(CNC(=O)NC(C)(C(=O)O)c2ccco2)c1` (centres undefined), the Percent Effect was -0.593%.
In the case of `O=C(Nc1cccc(CN2CCOC2=O)c1)N1CCSCC1`, the Percent Effect was 83.9%.
As for `Cc1cc(C)cc(NC(=O)CN2CCCC(n3cncn3)C2)c1` (centres undefined), the figure is -2.91%; as for `Cc1ncsc1CN1CC[C@H]2C(=O)N(c3ccccc3)CCO[C@H]2C1`, -4.23%; as for `CCc1nccn1C1CCCN(C(=O)c2ccc3c(c2)OCO3)C1` (centres undefined), -7.3%.
As for `CCN(CC)CC(=O)NCCc1csc(N2CCCC2)n1`, the figure is 6.78%.
Regarding `COc1cc(NC(=O)c2cc(C)sc2C)c(C(=O)N(C)C)cc1OC`, the Percent Effect is -1.78%.
For the compound `O=C(Cn1ccc2sccc2c1=O)NCc1ccc2c(c1)OCO2`, the Percent Effect was -2.27%.
Consider `Cc1nc(CN2C(=O)COC3(CCN(Cc4ccco4)CC3)C2C)cs1` (centres undefined), for which the Percent Effect was -2.61%.
Regarding `COc1cccc(S(=O)(=O)CCN2CCC3(CC2)OCCO3)c1`, the Percent Effect was -5.65%.
In the case of `CNC(=O)NC(=O)CN1CCC(c2cccc(F)c2)C1` (centres undefined), the Percent Effect was 4.66%.
With `N#Cc1ccc(CNCC(C(=O)N2CCOCC2)c2ccccc2)cc1` (centres undefined), the Percent Effect was -3.12%.
`Cc1ccccc1CNc1nc(O)cc(C2CC(=O)N(C)C2)n1` (centres undefined): the Percent Effect was -10.8%.
For the compound `COc1cccn(CC(=O)N(C)Cc2ccoc2)c1=O`, the Percent Effect stood at 1.52%.
With `CC(NCc1ccc(F)cc1)c1ccc(OCC(=O)NC2CC2)cc1` (centres undefined), the Percent Effect was -17.3%.
As for `COc1c(C)cnc(CN2CCCCC2Cn2nc(C)nc2C)c1C` (centres undefined), the Percent Effect was -9.69%.
Turning to `O=C1NCCN1C1CCN(Cc2nc(-c3ccoc3)no2)CC1`, the Percent Effect is -2.45%.
Then `Cc1cnc(N2CCCC3(CCN(Cc4csc(C)n4)C3=O)C2)nc1` (centres undefined), with -8.92%; and `CCS(=O)(=O)N(C)c1ccc(C(=O)N2CCCC(C)C2)cc1` (centres undefined), with -1.93%.
For `CC(=O)Nc1nc(C(=O)N2CCCC2c2noc(C)n2)cs1` (centres undefined), the Percent Effect was -6.82%.
With `Cc1cccc(NC(=O)N2CCCn3cnc(CN4CCCC4)c3C2)c1`, the Percent Effect was -4.14%.
As to `Cc1cc(C(F)(F)F)nn1CC(C)C(=O)Nc1ccncc1` (centres undefined), the Percent Effect was -5.12%.
Turning to `CNC(=O)c1ccc(OC2CCN(S(C)(=O)=O)CC2)c(Cl)c1`, the Percent Effect was -2.92%.
Consider `Cc1nnc(N2C[C@H](C(=O)NCC3CC3)[C@@H]3CCO[C@@H]3C2)s1`, for which the Percent Effect was -1.37%.
Turning to `CCOc1nnc(CNC2CCCN(c3ccc(C)nn3)C2)s1` (centres undefined), the Percent Effect is -2.87%.
Consider `CC(C)NC(=O)N1CCN(S(=O)(=O)C2CC2)CC2(CC(=O)N(C)C2)C1` (centres undefined), for which the Percent Effect is -4.42%.
As to `Cc1noc(CN2CCN(CC(C)O)CC2)n1` (centres undefined), the Percent Effect was -4.47%.
